# HepG2 tox-1: counter-screen for TGF-b inhibitors: cytotoxicity in HepG2 cells. Potency, µM (series often up to 46.1 µM), without a hit: at the highest dose activity change, negative = cytotoxicity, usual class: cytotoxic. HepG2 CAGA-GFP viability, ATP luminescence, 18 h. actives 0.76% (n = 410,000)
#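 HepG2 CAGA-GFP cells (1000/well, DMEM with 1% FBS) received compound, then TGF-beta at 500 pg/mL final, and were incubated 18 hours at 37 degrees C. Viability was read by CellTiter-Glo luminescence. Media-only wells were set as complete cell-killing and DMSO as no toxicity.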
# ATXN viability: viability counter-screen for ATXN expression inhibitors; S2 cells (HEK-293 line with an ATXN2-luciferase reporter) viability, CellTiter-Fluor protease fluorescence, 24 h; Potency, µM (doses to about 56.7 µM), actives largely listed as cytotoxic; actives 0.49% (n = 400,000); also: nearly all actives have a fitted effect of over 40% in size
# ATXN2 expr inh: inhibitors of ATXN2 expression | actives 0.72% (n = 360,000) | HEK-293 ATXN2-luciferase reporter, luminescence, 24 h | Potency, µM (doses to about 57 µM), for the others: at the highest dose activity change, negative = inhibition, most hits filed as inhibitors; also: % is scaled to controls: 0 for no effect and ±100 for the full control effect; nearly all actives have a fitted effect of over 55% in size
#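 ATXN2-luciferase reporter cells (luciferase flanked by upstream and downstream ATXN2 gene portions) were treated 24 h at 37 °C with compounds at up to 57 uM. SteadyGlo luminescence gave expression; GF-AFC fluorescence gave viability.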
# TGFb inhibitor: blocks TGF-b signaling; HepG2 CAGA-GFP TGF-b/SMAD3 reporter, GFP fluorescence, 18 h; TGF-beta stimulated, 500 pg/mL final; Potency, µM (series often up to 46.1 µM), inactives show at the top dose activity, negative = inhibition, most hits filed as inhibitors; actives 1.2% (n = 410,000); AID 588855; also: % is scaled to controls: 0 for no effect and ±100 for the full control effect; nearly all actives have a fitted effect of over 65% in size
#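 HEPG2 CAGA-GFP reporter cells (1000/well, DMEM with 1% FBS) received compounds, then recombinant TGF-beta at 500 pg/mL final for 18 hours at 37 degrees C. Per-cell GFP summed per well was normalised to unstimulated and stimulated DMSO controls before curve fitting.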
# TGFb confirm: TGF-b pathway inhibition, cherry-pick retest | HepG2 CAGA-GFP TGF-b reporter, GFP fluorescence, 18 h; cells stimulated with TGF-beta, 500 pg/mL | shares compounds with TGFb inhibitor | Potency, µM (titrated, usually from 46.1 µM), without a hit: top-dose activity, negative = inhibition, actives largely listed as inhibitors | actives 63% (n = 1,600) | AID 720534; also: % is scaled to controls: 0 for no effect and ±100 for the full control effect; nearly all actives have a fitted effect of over 65% in size
# HepG2 tox-2: toxic to HepG2 cells in TGF-b counterscreen; shares compounds with TGFb inhibitor; HepG2 CAGA-GFP viability, ATP luminescence, 18 h; cells stimulated with TGF-beta, 500 pg/mL; Potency, µM (series often up to 46.1 µM), without a hit: at the highest dose activity, negative = cytotoxicity, usual class: inhibitors; actives 27% (n = 1,600); AID 720535; also: % is scaled to controls: 0 for no effect and ±100 for the full control effect; nearly all actives have a fitted effect of over 70% in size
# TGFb CCL64 inh: blocks TGF-b signaling in CCL64 reporter cells. shares compounds with TGFb inhibitor. CCL64 CAGA-GFP reporter, TGF-b stimulated, GFP fluorescence, 18 h. Potency, µM (highest dose often 46.1 µM), without a hit: top-dose activity, negative = inhibition, hits mostly inhibitors. actives 41% (n = 1,600); also: nearly all actives have a fitted effect of over 65% in size
# TGFb COP inh: blocks TGF-b signaling in HepG2 COP reporter; HepG2 COP-GFP TGF-b reporter, GFP fluorescence, 18 h; cells stimulated by added recombinant TGF-beta; Potency, µM (series often up to 46.1 µM), inactives show top-dose activity, negative = inhibition, actives largely listed as inhibitors; actives 3% (n = 1,600); shares compounds with TGFb inhibitor; AID 720537; also: nearly all actives have a fitted effect of over 70% in size
# The depositor's hits bear a star; i = inactive; ? = inconclusive; · = no result given. Shown are actives, neighbours in structure and some others; about 2.3% of the full set was active somewhere. Calls follow the shape of the dose curve; as a rule, active = well fitted curve in the direction sought with a large enough effect; inconclusive = small, poorly fitted or top-dose-only effect, or another doubt; inactive = no such curve, though single readings can be large; an effect the other way counts as inactive or inconclusive. Potency is read from the fitted curve at half-maximal effect.
SMILES,HepG2 tox-1,ATXN viability,ATXN2 expr inh,TGFb inhibitor,TGFb confirm,HepG2 tox-2,TGFb CCL64 inh,TGFb COP inh
O=S1(=O)[C@H]2CC3O[C@]2(C[C@@H]3c2ccc(F)cc2)CN1Cc1ccc(Cl)cc1,1%,i,-15%,7.1µM*,?,-9%,-11%,-4%
CN(C)c1ccc(C(=O)NCCCCCCC(=O)NO)cc1,·,·,171%,·,·,·,·,·
O=C(Nc1cccc(NC(=O)c2ccccc2Cl)c1)c1ccc([N+](=O)[O-])o1,-89%,?,?,3.5µM*,1.3µM*,6.5µM*,8.2µM*,?
O=C(c1cc(-n2cnnc2)ccc1Cl)N1CCN(c2nc(-c3ccccc3)cs2)CC1,-5%,i,?,11µM*,8.2µM*,-30%,?,12%
N#C/C(=N\Nc1ccc(Cl)c(Cl)c1)C(=O)C1CC1,-29%,·,-19%,7.1µM*,2.3µM*,6.5µM*,6.5µM*,64%
COc1cc(CNCCO)cc(Cl)c1OCc1ccccc1Cl,-22%,i,-7%,11µM*,-94%,16µM*,29µM*,47%
CC1(Cc2cccc(C(F)(F)F)c2)C(=O)Nc2ccc(-c3ccc(F)c(Cl)c3)cc21 (stereo not drawn),10µM*,·,?,10µM*,?,18µM*,?,38%
O=C(OCc1ccccc1)N(CCCCN(CCCNCc1ccccc1)C(=O)OCc1ccccc1)CCCNCc1ccccc1,5.6µM*,?,?,5µM*,13µM*,8.2µM*,?,?
CCOC(=O)N/N=C/c1cn(CCCOc2ccccc2)c2ccccc12,14%,i,-12%,15%,·,·,·,·
CC(C)C[C@H]1CNC(=S)N1C[C@H]1CCCN1C[C@H](Cc1ccc(O)cc1)N1C[C@H](Cc2ccccc2)N(CC2CCCCCC2)C1=S,-20%,?,0%,?,?,-4%,?,3%
CC(C)(C)c1ccc(C(=O)NCCOc2ccccc2)cc1,-4%,i,?,-2%,·,·,·,·
COc1ccc(C2C=C3CNS(=O)(=O)C3CC2OC(=O)c2cccc(C)c2)cc1 (stereo not drawn),-37%,·,·,?,·,·,·,·
O=C(Cc1nc2ccccc2[nH]1)N1CCC(n2c(C3CCC3)nc3cccnc32)CC1,·,i,·,·,·,·,·,·
CN(C)c1nc(Cc2ccc(NC(=O)c3ccc4ccccc4c3)cc2)nc(Cl)c1CC(=O)O,·,·,-1%,·,·,·,·,·
Cc1ccccc1NC(=O)c1ccc(Nc2c([N+](=O)[O-])cc([N+](=O)[O-])c3ccccc23)cc1,-20%,i,-28%,?,?,-19%,2%,-1%
COc1ccc(-c2cc3nc4n(c(=O)c3s2)CCCCC4)cc1,-51%,i,2%,11%,·,·,·,·
COC(=O)[C@@H]1CCCN1Cc1ccc2c(c1)CN(Cc1cc(OC)c3c(c1)OCO3)CCO2,·,i,·,·,·,·,·,·
COc1ccc(-c2c/c(=N\c3nc(-c4ccccc4)c(C)s3)c3ccccc3o2)cc1O,-15%,·,?,8.9µM*,8.2µM*,?,4.1µM*,37%
Cc1ccc2nc(C)cc(Nc3ccc4c(c3)OCCO4)c2c1,-22%,?,-19%,?,·,·,·,·
Oc1ccccc1/C=N/Nc1nccnc1Cl,-31%,?,?,0%,·,·,·,·

# Source: PubChem
